This is a sample that favours compounds with a hit; in the whole collection about 9.2% have one here.
NPC1 prom act: activators of NPC1 promoter | actives 2.4% (n = 320,000) | Potency, µM (titrated, usually from 9.22 µM), without a hit: at the top dose activation, most hits filed as activators | Huh7 NPC1 promoter luciferase reporter, 24 h | AID 485313; note: % of control where 0% means no effect; nearly all actives have a fitted effect of over 60% in size
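Huh7 cells stably carrying NPC1 promoter–luciferase, plated in Opti-MEM with 10% FBS for 2 h, were exposed to compound in DMSO for 24 h at 37 °C; luciferase reagent was added for 10 min and luminescence read.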
FLuc modulator: firefly luciferase modulation, counter-screen for miR-21 project. purified FLuc, Km substrates, luminescence inhibition. Potency, µM (series often up to 57.5 µM), without a hit: at the highest dose activity change, negative = inhibition, usual class: inhibitors. actives 6.9% (n = 360,000). P08659. AID 588342;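 note: plate controls were vehicle for no effect and reference inhibitor for full effect; nearly all actives have a fitted effect of over 55% in size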
Target sequence (P08659 whole entry, looked up): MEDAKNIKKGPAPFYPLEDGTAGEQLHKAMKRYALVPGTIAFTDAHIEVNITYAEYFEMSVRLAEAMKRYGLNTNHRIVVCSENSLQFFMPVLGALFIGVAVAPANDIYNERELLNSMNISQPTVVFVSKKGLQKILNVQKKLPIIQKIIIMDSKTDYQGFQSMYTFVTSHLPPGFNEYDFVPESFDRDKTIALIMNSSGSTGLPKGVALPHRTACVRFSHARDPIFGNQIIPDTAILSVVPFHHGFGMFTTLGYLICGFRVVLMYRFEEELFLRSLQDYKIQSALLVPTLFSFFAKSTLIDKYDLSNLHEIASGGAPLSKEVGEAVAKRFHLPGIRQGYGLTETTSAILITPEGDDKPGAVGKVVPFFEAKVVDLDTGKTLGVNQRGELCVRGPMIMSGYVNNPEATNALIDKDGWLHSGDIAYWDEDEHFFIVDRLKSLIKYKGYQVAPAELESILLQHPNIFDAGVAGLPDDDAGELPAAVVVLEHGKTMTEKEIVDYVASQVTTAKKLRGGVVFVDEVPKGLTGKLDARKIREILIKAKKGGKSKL
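Purified P. pyralis luciferase (10nM final) with 10uM D-luciferin and 10uM ATP (Km levels) in 50mM Tris acetate pH 7.5, 10mM Mg acetate, 0.01% Tween-20, 0.05% BSA; qHTS 6-point titration, ~60 µM downward; luminescence read.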
Rab9 prom act: activators of Rab9 promoter; Huh7 Rab9 promoter-luciferase reporter, luminescence, 24 h; Potency, µM (titrated, usually from 9.22 µM), without a hit: at the highest dose activation, negative = inhibition, most hits filed as activators; actives 2.8% (n = 320,000); AID 485297; note: % of control where 0% means no effect; nearly all actives have a fitted effect of over 60% in size
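Rab9 promoter-driven luciferase in stably transfected Huh7 cells; 1500 cells/well rested 2 h, exposed to compound in DMSO for 24 h at 37 °C, 5% CO2. Luminescence read 10 min after adding luciferase reagent at ambient temperature.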
SMN2 splice up: SMN2 splice variant enhancement. HEK293 SMN2-luciferase splicing reporter, luminescence, 30-36 h. actives 2.8% (n = 210,000). Potency, µM (series often up to 46.1 µM), for inactives: top-dose activity change, positive = activation, most hits filed as activators; note: % of control where 0% means no effect; nearly all actives have a fitted effect of over 55% in size
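HEK293 cells carry an SMN2 minigene-luciferase reporter in which exon 7 inclusion puts luciferase in frame. Cells were seeded at 2000 cells/well, attached for 10-12 hours, then exposed to compounds for 30-36 hours at 37C before ONE-Glo luminescence.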
ELG1 repair inh: blocks ELG1-dependent DNA repair in HEK293T cells; HEK293T ELG1-luciferase reporter, luminescence, 16 h; DNA damage induced by 5-fluorouridine; Potency, µM (titrated, usually from 46.1 µM), for inactives: at the highest dose activity change, negative = inhibition, hits mostly inhibitors; actives 2.3% (n = 330,000); note: % is set by controls: 0 for no effect and ±100 for the full control effect; nearly all actives have a fitted effect of over 55% in size
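Overnight (16 hr) co-exposure of 2,000 cells/well to 5-fluorouridine and compound at 37 °C preceded detection. Luciferase was quantified via ONE-Glo luminescence; loss of signal denotes inhibition.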
ELG1 genotoxic: inducers of genotoxicity in HEK293T ELG1-luciferase cells; HEK293T ELG1-luciferase reporter, luminescence, 16 h; Potency, µM (highest dose often 46 µM), without a hit: at the highest dose activity change, positive = activation, most hits filed as activators; actives 1.3% (n = 330,000); note: % of control where 0% means no effect; nearly all actives have a fitted effect of over 60% in size
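HEK293T cells expressing luciferase-tagged ELG1 were exposed to compound or DMSO vehicle for 16 hr at 37 °C and 5% CO2. Luciferase activity was then measured with ONE-Glo after 30 min at room temperature.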
Numbers without * were called inactive; ? = inconclusive; . = no result given; [ ] = remark or other dose. Calls come from the whole dose curve; as a rule, active = well fitted curve in the direction sought with a large enough effect; inconclusive = small, poorly fitted or top-dose-only effect, or another doubt; inactive = no such curve, though single readings can be large; an effect the other way counts as inactive or inconclusive. Potency is the fitted concentration of half-maximal effect.

SMILES | NPC1 prom act | FLuc modulator | Rab9 prom act | SMN2 splice up | ELG1 repair inh | ELG1 genotoxic
CC(/C=N/NC(=O)c1nnn(-c2nonc2N)c1C(C)C)=C\c1ccco1 | -3% | 5.4µM* | 8% | . | ? | 1%[9.26 µM]
CCOC(=O)c1cnc2ccc(C)cc2c1Sc1ccccc1 | 2% | ? | 1% | -8% | ? | 20%
COc1ccc2c(c1)-c1c(ssc1=S)C(C)(C)N2 | 8% | -23% | 1% | -4% | 2.6µM* | -12%
CCOC(=O)c1sc2nccc(N(C)C)c2c1N=CNOCc1ccccc1 | 17% | 4% | 7% | -11% | ? | -2%
Nc1ncc(Br)cc1S(=O)(=O)Nc1ccccc1F | 0% | 0% | -3% | . | 14% | 0%
CCOC(=O)Cc1csc(N/N=C\c2ccccc2OC)n1 | 26% | 11µM* | 20% | . | 13% | 8%
CCOC(=O)c1c(C)[nH]c(C(=O)COC(=O)/C=C/c2ccc(O)c(OC)c2)c1C | 1% | -1% | 0% | -44% | -8% | 1%
CN(C)c1ccc(C2C=C(c3ccccc3)Nc3nnnn32)cc1 (centres undefined) | . | -7% | . | -13% | . | .
COc1ccc(S(=O)(=O)N2CCOCC2)cc1NC(=O)c1cc(C)oc1C | -4% | 4% | -1% | . | 2% | 0%
CCN(CC(=O)Nc1cc(C)nn1-c1nc(C)cc(C)n1)Cc1ccccc1 | -3% | 0% | -2% | -7% | 18µM* | -10%
Cn1cc(/C=C/C(=O)N2CCCC(C(=O)c3ccc(C(C)(C)C)cc3)C2)cn1 (centres undefined) | 0% | 17µM* | -1% | . | 10% | -4%
Cc1ccc(Nc2nc(CSc3nnnn3-c3ccccc3)cs2)cc1 | . | 17µM* | . | -9% | . | .
CC(C)c1ccc(NC(=O)COc2ccc(C3SCCS3)cc2)cc1 | 1% | -3% | -1% | . | -2% | 0%
COc1ccc(OC)c(NC(=O)c2ccc(OC3CSC3)cc2)c1 | -2% | 11µM* | 0% | -12% | ? | 23%
COc1ccc2c(c1)CC/C(=C\c1ccc(C)o1)C2=O | 2.5µM* | 2.4µM* | 2.8µM* | . | ? | ?
COc1ccccc1NC(=O)Nc1ccccc1C(N)=O | 5% | -18% | 1% | -1% | ? | 3%
Cc1ccc(-n2nc(C)c3c(C)c(CCC(=O)NCC4CCCO4)c(=O)n(C)c32)cc1 (centres undefined) | -3% | -1% | -12% | . | ? | -13%
CCOC(=O)c1c(C)[nH]c(C(=O)COC(=O)C2CC2)c1C | 0% | 9.5µM* | -2% | . | ? | ?
COc1cccc(NC(=O)CCC(=O)Nc2cc(OC)c(NC(=O)c3cccs3)cc2OC)c1 | -5% | -1% | 0% | . | ? | -8%
O=C(CCN1CCc2ccccc21)c1ccc2c(c1)OCCO2 | ? | 8.5µM* | ? | -5% | ? | 14%
CC1CC(C)CN(S(=O)(=O)c2ccc(C(=O)Nc3nnc(-c4cccs4)o3)cc2)C1 (centres undefined) | -27% | 0% | -18% | -74% | 5.8µM* | -16%
C/C(=N/NC(=O)c1ccco1)c1ccc(NC(=O)c2ccc(F)cc2)cc1 | 29% | ? | ? | 16µM* | ? | 13%
O[C@H](COc1ccccc1)CN1CCCCC1 | . | . | . | -6%[9.22 µM] | . | .
COc1cccc(OC)c1OCCCOc1ccc([N+](=O)[O-])cc1Cl | 5% | -3% | 3% | -31% | -9% | -7%
COc1ccc(NC(=O)CCNS(=O)(=O)c2ccc3[nH]c(=O)oc3c2)cc1Cl | -4% | 5% | 4% | . | -6% | -1%[9.26 µM]
CCOc1ccc(/C=C2\SC(N3CCCCC3)=NC2=O)cc1 | 1% | ? | -2% | . | 11% | 4%
